In all, about 5,500 compounds went through this assay and about 2,000 (36%) were called active. Inconclusive results (about 18%) are left out. Rule as the data show it: active = normalized growth mostly below about 0.91 (no sharp cut-off); inconclusive = no clear call, values can overlap the other calls; inactive = mostly above about 0.92. Some of the results follow.
Test: chemical genetic growth profiling, strain panel (AID 1159580);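 also: tested at 20 µM; growth read once vehicle control cultures reached saturation at 30 °C; 1 = growth at the plate median or of vehicle wells; lower values mean less growth of the strain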
Conditions: growth OD
[1] = S. cerevisiae deletion strains, locus YDR150W, strain NUM1, stronger effect = lower value
[2] = S. cerevisiae deletion strains, locus YGR078C, strain PAC10, stronger effect = lower value
[3] = S. cerevisiae deletion strains, locus YGR229C, strain SMI1, stronger effect = lower value
[4] = S. cerevisiae deletion strains, locus YNL153C, strain GIM3, stronger effect = lower value
[5] = S. cerevisiae deletion strains, locus YNL322C, strain KRE1, stronger effect = lower value
[6] = S. cerevisiae deletion strains, locus YPL055C, strain LGE1, stronger effect = lower value
[7] = S. cerevisiae deletion strains, locus YHR030C, strain SLT2, stronger effect = lower value
[8] = S. cerevisiae deletion strains, locus YJL187C, strain SWE1, stronger effect = lower value

Measured: normalized growth

O=C(Cc1ccc(Cl)c(Cl)c1)N1CCCCC1CN1CCCC1 (stereo not drawn)
inactive: S. cerevisiae deletion strains, locus YAL040C, strain CLN3, stronger effect = lower value 0.982 | S. cerevisiae deletion strains, locus YCL061C, strain MRC1 (second series), stronger effect = lower value 1 | [1] 1.01 | S. cerevisiae deletion strains, locus YDR363W, strain ESC2, stronger effect = lower value 1.01 | S. cerevisiae deletion strains, locus YER002W, strain NOP16, stronger effect = lower value 0.999 | [2] 1.01 | [3] 1.03 | S. cerevisiae deletion strains, locus YMR307W, strain GAS1, stronger effect = lower value 0.999 | [4] 1.09 | S. cerevisiae deletion strains, locus YNL175C, strain NOP13, stronger effect = lower value 1.02 | S. cerevisiae deletion strains, locus YNL197C, strain WHI3, stronger effect = lower value 1.03 | S. cerevisiae deletion strains, locus YNL224C, strain SQS1, stronger effect = lower value 0.999 | [5] 1.05 | S. cerevisiae deletion strains, locus YOR083W, strain WHI5 (second series), stronger effect = lower value 1.05 | [6] 1.01

CCOC(=O)c1ccc(N2CC3CCCCN3C2c2ccc(Cl)c(Cl)c2)cc1 (stereo not drawn)
active: S. cerevisiae deletion strains, locus YLR262C, strain YPT6, stronger effect = lower value 0.744
inactive: S. cerevisiae deletion strains, locus YAL013W, strain DEP1, stronger effect = lower value 0.989 | S. cerevisiae deletion strains, locus YBR229C, strain ROT2, stronger effect = lower value 0.974 | S. cerevisiae deletion strains, locus YCL061C, strain MRC1, stronger effect = lower value 0.991 | S. cerevisiae deletion strains, locus YDL101C, strain DUN1, stronger effect = lower value 1 | S. cerevisiae deletion strains, locus YDL134C, strain PPH21, stronger effect = lower value 1.01 | [1] 0.992 | S. cerevisiae deletion strains, locus YEL061C, strain CIN8, stronger effect = lower value 0.993 | [2] 0.992 | [3] 1 | [7] 0.971 | S. cerevisiae deletion strains, locus YHR087W, strain rtc3, stronger effect = lower value 0.992 | [8] 0.982 | S. cerevisiae deletion strains, locus YJR043C, strain POL32, stronger effect = lower value 1.01 | S. cerevisiae deletion strains, locus YJR075W, strain HOC1, stronger effect = lower value 0.998 | S. cerevisiae deletion strains, locus YLR039C, strain RIC1, stronger effect = lower value 0.889 | S. cerevisiae deletion strains, locus YLR058C, strain SHM2 (second series), stronger effect = lower value 0.997 | S. cerevisiae deletion strains, locus YLR085C, strain ARP6, stronger effect = lower value 0.97 | S. cerevisiae deletion strains, locus YML094W, strain GIM5, stronger effect = lower value 0.972 | S. cerevisiae deletion strains, locus YMR219W, strain ESC1, stronger effect = lower value 0.984 | S. cerevisiae deletion strains, locus YMR263W, strain SAP30, stronger effect = lower value 0.976 | [4] 0.997 | S. cerevisiae deletion strains, locus YNL298W, strain CLA4 (second series), stronger effect = lower value 1.02 | [5] 1 | S. cerevisiae deletion strains, locus YNR030W, strain Alg12, stronger effect = lower value 0.997 | [6] 0.922 | S. cerevisiae deletion strains, locus YPL241C, strain CIN2, stronger effect = lower value 0.987 | S. cerevisiae deletion strains, locus YPR135W, strain CTF4, stronger effect = lower value 0.893 | S. cerevisiae strains, strain wild type, stronger effect = lower value 1.01

O=C(O)[C@H]1/C(=C/CO)O[C@@H]2CC(=O)N21
inactive: S. cerevisiae deletion strains, locus YAL021C, strain ccr4, stronger effect = lower value 0.992 | S. cerevisiae deletion strains, locus YAL026C, strain drs2, stronger effect = lower value 0.991 | S. cerevisiae deletion strains, locus YAL030W, strain snc1, stronger effect = lower value 0.992 | S. cerevisiae deletion strains, locus YBL061C, strain skt5, stronger effect = lower value 0.955 | S. cerevisiae deletion strains, locus YBR009C, strain hhf1, stronger effect = lower value 1.01 | S. cerevisiae deletion strains, locus YBR023C, strain chs3, stronger effect = lower value 0.978 | S. cerevisiae deletion strains, locus YBR171W, strain sec66, stronger effect = lower value 0.983 | S. cerevisiae deletion strains, locus YBR231C, strain swc5, stronger effect = lower value 1.02 | S. cerevisiae deletion strains, locus YBR279W, strain paf1, stronger effect = lower value 0.976 | S. cerevisiae deletion strains, locus YCL011C, strain gbp2, stronger effect = lower value 1.02 | S. cerevisiae deletion strains, locus YCL016C, strain dcc1, stronger effect = lower value 0.972 | S. cerevisiae deletion strains, locus YCL069W, strain vba3, stronger effect = lower value 0.986 | S. cerevisiae deletion strains, locus YCR088W, strain abp1, stronger effect = lower value 0.986 | S. cerevisiae deletion strains, locus YDL005C, strain med2, stronger effect = lower value 0.971 | S. cerevisiae deletion strains, locus YDL040C, strain nat1, stronger effect = lower value 0.982 | S. cerevisiae deletion strains, locus YDR001C, strain nth1, stronger effect = lower value 0.981 | S. cerevisiae deletion strains, locus YDR069C, strain doa4, stronger effect = lower value 1.01 | S. cerevisiae deletion strains, locus YDR137W, strain rgp1, stronger effect = lower value 0.982 | S. cerevisiae deletion strains, locus YDR159W, strain sac3, stronger effect = lower value 0.97 | S. cerevisiae deletion strains, locus YDR195W, strain ref2 0.96 | S. cerevisiae deletion strains, locus YDR297W, strain sur2, stronger effect = lower value 1 | S. cerevisiae deletion strains, locus YDR334W, strain swr1, stronger effect = lower value 0.988 | S. cerevisiae deletion strains, locus YDR335W, strain msn5, stronger effect = lower value 0.976 | S. cerevisiae deletion strains, locus YDR392W, strain spt3, stronger effect = lower value 0.883 | S. cerevisiae deletion strains, locus YEL003W, strain gim4, stronger effect = lower value 1 | S. cerevisiae deletion strains, locus YEL037C, strain rad23, stronger effect = lower value 0.985 | S. cerevisiae deletion strains, locus YEL061C, strain CIN8 (second series), stronger effect = lower value 0.986 | S. cerevisiae deletion strains, locus YER015W, strain faa2, stronger effect = lower value 0.996 | S. cerevisiae deletion strains, locus YER016W, strain bim1, stronger effect = lower value 0.957 | S. cerevisiae deletion strains, locus YER111C, strain swi4, stronger effect = lower value 0.973 | S. cerevisiae deletion strains, locus YER155C, strain BEM2 (second series), stronger effect = lower value 0.999 | S. cerevisiae deletion strains, locus YFR010W, strain ubp6, stronger effect = lower value 1.02 | S. cerevisiae deletion strains, locus YGL167C, strain pmr1, stronger effect = lower value 0.986 | S. cerevisiae deletion strains, locus YGL173C, strain kem1, stronger effect = lower value 0.997 | S. cerevisiae deletion strains, locus YGL227W, strain vid30, stronger effect = lower value 0.971 | S. cerevisiae deletion strains, locus YGL240W, strain doc1, stronger effect = lower value 1.01 | S. cerevisiae deletion strains, locus YGL253W, strain hxk2, stronger effect = lower value 0.959 | S. cerevisiae deletion strains, locus YHR013C, strain ard1, stronger effect = lower value 0.957 | S. cerevisiae deletion strains, locus YHR027C, strain rpn1, stronger effect = lower value 0.992 | [7] 0.964 | S. cerevisiae deletion strains, locus YHR079C, strain IRE1, stronger effect = lower value 0.959 | S. cerevisiae deletion strains, locus YHR142W, strain chs7, stronger effect = lower value 0.959 | S. cerevisiae deletion strains, locus YJL092W, strain hpr5, stronger effect = lower value 0.999 | S. cerevisiae deletion strains, locus YJL095W, strain BCK1 (second series), stronger effect = lower value 1 | S. cerevisiae deletion strains, locus YJL095W, strain BCK1, stronger effect = lower value 0.991 | S. cerevisiae deletion strains, locus YJL115W, strain asf1, stronger effect = lower value 0.983 | S. cerevisiae deletion strains, locus YJL129C, strain trk1, stronger effect = lower value 0.941 | S. cerevisiae deletion strains, locus YJL154C, strain vps35, stronger effect = lower value 0.982 | S. cerevisiae deletion strains, locus YJL164C, strain tpk1, stronger effect = lower value 0.993 | S. cerevisiae deletion strains, locus YJL166W, strain qcr8, stronger effect = lower value 1.03 | [8] 0.995 | S. cerevisiae deletion strains, locus YJR066W, strain TOR1, stronger effect = lower value 0.936 | S. cerevisiae deletion strains, locus YKL160W, strain elf1, stronger effect = lower value 0.955 | S. cerevisiae deletion strains, locus YKR026C, strain gcn3, stronger effect = lower value 0.99 | S. cerevisiae deletion strains, locus YKR091W, strain srl3, stronger effect = lower value 0.986 | S. cerevisiae deletion strains, locus YLL001W, strain dnm1, stronger effect = lower value 0.984 | S. cerevisiae deletion strains, locus YLL026W, stronger effect = lower value 0.987 | S. cerevisiae deletion strains, locus YLL041C, strain sdh2, stronger effect = lower value 1.02 | S. cerevisiae deletion strains, locus YLR027C, strain aat2, stronger effect = lower value 1 | S. cerevisiae deletion strains, locus YLR113W, strain HOG1, stronger effect = lower value 0.974 | S. cerevisiae deletion strains, locus YLR221C, strain rsa3, stronger effect = lower value 1.01 | S. cerevisiae deletion strains, locus YLR258W, strain gsy2, stronger effect = lower value 1 | S. cerevisiae deletion strains, locus YLR262C, strain YPT6 (second series), stronger effect = lower value 1.02 | S. cerevisiae deletion strains, locus YLR320W, strain mms22, stronger effect = lower value 1.01 | S. cerevisiae deletion strains, locus YLR342W, strain FKS1, stronger effect = lower value 0.965 | S. cerevisiae deletion strains, locus YLR357W, strain rsc2, stronger effect = lower value 0.931 | S. cerevisiae deletion strains, locus YLR370C, strain arc18, stronger effect = lower value 0.972 | S. cerevisiae deletion strains, locus YLR384C, strain iki3, stronger effect = lower value 0.98 | S. cerevisiae deletion strains, locus YML120C, strain ndi1, stronger effect = lower value 0.997 | S. cerevisiae deletion strains, locus YMR058W, strain fet3, stronger effect = lower value 0.993 | S. cerevisiae deletion strains, locus YMR125W, strain sto1, stronger effect = lower value 0.954 | S. cerevisiae deletion strains, locus YMR129W, stronger effect = lower value 0.981 | S. cerevisiae deletion strains, locus YMR205C, strain PFK2, stronger effect = lower value 0.99 | S. cerevisiae deletion strains, locus YMR231W, strain pep5, stronger effect = lower value 0.983 | S. cerevisiae deletion strains, locus YNL071W, strain lat1, stronger effect = lower value 0.996 | S. cerevisiae deletion strains, locus YNL183C, strain NPR1, stronger effect = lower value 0.952 | S. cerevisiae deletion strains, locus YNL209W, strain ssb2, stronger effect = lower value 0.98 | S. cerevisiae deletion strains, locus YNL248C, strain rpa49, stronger effect = lower value 0.935 | S. cerevisiae deletion strains, locus YNL322C, strain KRE1 (second series), stronger effect = lower value 0.973 | S. cerevisiae deletion strains, locus YNR049C, strain mso1, stronger effect = lower value 0.972 | S. cerevisiae deletion strains, locus YOR001W, strain rrp6, stronger effect = lower value 1.03 | S. cerevisiae deletion strains, locus YOR070C, strain gyp1, stronger effect = lower value 0.994 | S. cerevisiae deletion strains, locus YOR080W, strain dia2, stronger effect = lower value 0.988 | S. cerevisiae deletion strains, locus YOR083W, strain WHI5, stronger effect = lower value 0.909 | S. cerevisiae deletion strains, locus YOR106W, strain vam3, stronger effect = lower value 0.952 | S. cerevisiae deletion strains, locus YOR231W, strain MKK1, stronger effect = lower value 0.987 | S. cerevisiae deletion strains, locus YOR265W, strain rbl2, stronger effect = lower value 0.993 | S. cerevisiae deletion strains, locus YOR270C, strain vph1, stronger effect = lower value 1 | S. cerevisiae deletion strains, locus YOR290C, strain snf2, stronger effect = lower value 0.986 | S. cerevisiae deletion strains, locus YPL051W, strain arl3, stronger effect = lower value 0.979 | S. cerevisiae deletion strains, locus YPL078C, strain atp4, stronger effect = lower value 0.967 | S. cerevisiae deletion strains, locus YPL106C, strain sse1, stronger effect = lower value 0.979 | S. cerevisiae deletion strains, locus YPL240C, strain hsp82, stronger effect = lower value 1.01 | S. cerevisiae deletion strains, locus YPL256C, strain CLN2, stronger effect = lower value 0.959
